Key:
Experiment in all cases: inhibition of PEG-3 promoter-driven reporter – cell-based, HeLa, luciferase, CREF/GAPDH counter-screen panel, dose response (AID 624167)
PEG-3 [1] = target: PEG-3 (UniProt Q6IN02); conditions: CREF/GAPDH counter-screens; HeLa PEG-Prom luciferase reporter, overnight, run 1, dose range 1, at 100 µM (top of the series) unless noted
PEG-3 [2] = target: PEG-3 (UniProt Q6IN02); conditions: CREF/GAPDH counter-screens; HeLa PEG-Prom luciferase reporter, overnight, run 2, dose range 1, at 100 µM (top of the series) unless noted
Rat fibroblasts (CREF) [3] = conditions: CREF/GAPDH counter-screens; run 1, dose range 1, at 100 µM (top of the series)
Rat fibroblasts (CREF) [4] = conditions: CREF/GAPDH counter-screens; run 2, dose range 1, at 100 µM (top of the series)

Sequence of PEG-3 (Q6IN02 whole entry, looked up): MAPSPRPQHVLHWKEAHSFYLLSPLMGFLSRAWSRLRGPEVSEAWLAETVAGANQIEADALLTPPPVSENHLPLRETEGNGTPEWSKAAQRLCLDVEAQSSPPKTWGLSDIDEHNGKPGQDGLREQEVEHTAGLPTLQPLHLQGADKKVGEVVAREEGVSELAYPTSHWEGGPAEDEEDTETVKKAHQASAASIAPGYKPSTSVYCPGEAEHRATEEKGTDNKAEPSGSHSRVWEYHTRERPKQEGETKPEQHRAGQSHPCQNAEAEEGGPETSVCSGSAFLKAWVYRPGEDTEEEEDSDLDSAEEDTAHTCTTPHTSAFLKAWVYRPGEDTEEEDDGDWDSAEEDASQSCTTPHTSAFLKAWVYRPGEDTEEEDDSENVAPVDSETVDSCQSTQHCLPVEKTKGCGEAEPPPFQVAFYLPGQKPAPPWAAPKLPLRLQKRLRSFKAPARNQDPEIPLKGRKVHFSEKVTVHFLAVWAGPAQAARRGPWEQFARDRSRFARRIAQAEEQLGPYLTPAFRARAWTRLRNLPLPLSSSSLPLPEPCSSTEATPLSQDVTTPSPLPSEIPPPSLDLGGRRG

SMILES	inhibition (PEG-3 [1])	inhibition (PEG-3 [2])	inhibition (Rat fibroblasts (CREF) [3]) [%]	inhibition (Rat fibroblasts (CREF) [4]) [%]
C(=N\Nc1ccc2ccccc2n1)/c1ccc2c(c1)OCCO2	98.4%	96.2%	53.6	101
COc1ccc(/C=C2/CCCC(CN(C)C)C2=O)cc1 (stereo not drawn)	99.5%	98.8%	95.5	68.5
O=c1cnnc(N/N=C/c2ccccn2)[nH]1	66.3%	58.7%	49.4	51.1
CS(=O)(=O)c1ccc(-c2cn3cc(C(=O)O)ccc3n2)cc1	82.1%	57.2%	71	66.8
O=C(N/N=C/c1ccc(Cl)c([N+](=O)[O-])c1)c1cc(-c2ccc3c4c(cccc24)CC3)n[nH]1	95.1% [run 1, dose range 1, at 50 µM]	93.6%	-4.6	4.99
CC(=O)NC(c1ccc(N(C)C)cc1)c1cc(Cl)c2cccnc2c1O (stereo not drawn)	76.1%	88.8%	-10.5	94.6
Cc1ccc2nc(-c3ccc4c(c3)OCCO4)cn2c1	98.2%	99.6%	100	99.9
O=C(CN1C(=O)c2ccccc2S1(=O)=O)c1ccc2c(c1)OCCO2	102%	101%	95.2	96
CN(C)c1ccc(NC(=S)c2ccccn2)cc1	93.1%	85.4%	94.4	96.1
Cc1cc(C2=NNC(=NC3CC3)SC2)c(C)n1-c1ccccc1F	98%	102%	96.9	97.5
CN(C)c1ccc(/C=C(\C#N)c2ccccn2)cc1	81.8%	84.6%	98.2	99
Cc1ccc(OCC(=O)c2cc(C)n(-c3ccccc3)c2C)c([N+](=O)[O-])n1	77.6%	74.5%	-20	-61.9
O=C(Nc1ncc([N+](=O)[O-])s1)c1ccc2c(c1)OCO2	96.1%	89.6%	91.5	91.7
O=C(Nc1nc2cc3c(cc2s1)OCCO3)c1ccco1	97.8%	95.5%	92.9	95.1
Cc1cc(/C=N/Nc2ncnc(N)c2[N+](=O)[O-])c(C)n1-c1ccccc1	93.6%	87%	91.1	93.5
CCCCCCCn1c(=N)n(CC(=O)c2ccco2)c2ccccc21	102%	100%	95.9	98

SMILES	inhibition (PEG-3 [1])	inhibition (PEG-3 [2])	inhibition (Rat fibroblasts (CREF) [3]) [%]	inhibition (Rat fibroblasts (CREF) [4]) [%]
O=C(O)c1ccc(CN2C(=O)c3cccc4c([N+](=O)[O-])ccc(c34)C2=O)cc1	99%	100%	71.3	98.6
CC1=NOC(=O)/C1=C\c1ccc(-c2ccccc2Br)o1	99.2%	98.5%	94.2	53.8
O=C(O)c1cccc(COc2ccc(CO)cc2Cl)c1	97.3%	102%	91.5	91.1
CCCn1nc(C(=O)Nc2nc(-c3ccccn3)cs2)c2ccccc2c1=O	84.7%	80.4%	7.59	23.2
Cc1ccc(-c2cc3c(N=O)c4ccccc4c-3n[nH]2)cc1	75.1%	86.7%	87.3	78.5
Cc1ccccc1OCC(=O)Nc1cccc(C(=O)O)c1	99.1%	95.1%	95.9	68.4
COc1ccc(-n2c(O)c(/C=N/Nc3nc(C)cc(C)n3)c3ccccc3c2=O)cc1OC	57.2%	63.9%	80.4	68.5
NS(=O)(=O)c1ccc(CCNc2nn3c(-c4ccc(F)c(Cl)c4)cnc3s2)cc1	66.9%	74.3%	28.6	14.8
COc1ccc(S(=O)(=O)/N=C2\C=C(Nc3ccc(O)cc3)C(=O)c3ccccc32)cc1	96.4%	99.7%	101	97.4
CC1CC(C)C(=O)C(C(CC2CC(=O)NC(=O)C2)OC(=O)CC(=O)c2ccccc2)C1 (stereo not drawn)	72.4%	85.5%	44.6	23.7
CCCC(=O)NC(c1ccc(C(C)C)cc1)c1ccc2cccnc2c1O (stereo not drawn)	95.6%	82.8%	17.4	7.77
Cc1ccc(-n2c(N)c(C(=O)Nc3c(C)n(C)n(-c4ccccc4)c3=O)c3nc4ccccc4nc32)cc1	52.5%	62.7%	89.4	83.7
Oc1c(I)cc(Cl)c2cccnc12	71.1%	41.4%	87	85.5
COc1cc(/C=C2\SC(=Nc3ccccc3OC)NC2=O)ccc1O	-37%	89.3% [run 2, dose range 1, at 25 µM]	-38.3	-20.9
CCn1nc(C)cc1-c1nnc(Sc2ncc([N+](=O)[O-])s2)n1C	102%	101%	99.4	98.8
CCOc1cccc(/C=N/NC(=S)Nc2cc(S(=O)(=O)N3CCOCC3)ccc2N2CCOCC2)c1O	70.7%	50.5%	26.2	48.3

Source: PubChem BioAssay
